Data reported in PubChem BioAssay AID504834 (National Center for Advancing Translational Sciences (NCATS), 2011).
The campaign covered roughly 320,000 compounds. About 22,000 (6.9%) were called active. Where a call stands in place of a potency, no number is given. Roughly 27% stayed inconclusive and do not appear here. The sample holds actives, similar compounds and a random draw of the others, so the mix is not that of the screen. The call rests on the fitted dose curve; in most records, active means well fitted inhibition curve with a large enough effect; inconclusive means small, poorly fitted or top-dose-only effect, or another doubt; inactive means no such curve, though single readings can be large or run the other way.

Experiment: Primary qHTS for delayed death inhibitors of the malarial parasite plastid, 96 hour incubation
Conditions: P. falciparum luciferase reporter growth; series mostly up to 28.7 µM
Procedure, shortened: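 Plates of compound plus infected erythrocytes (2% hematocrit, 0.05% parasitemia final) incubate 96 hours, 37 C, 5% CO2. Detection reagent added; reduced luminescence from the parasites' luciferase reporter flags inhibition.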
Potency means the concentration at half of the fitted maximal effect.

Row | SMILES | Potency | activity change, negative = inhibition
1 | Cc1cc(C)n(-c2nc(C(F)(F)F)nc3ccccc23)n1 | – | 14% [at 5.75 µM] (inactive)
2 | O=C1N=C(N2CCc3ccccc3C2)S/C1=C\c1ccc(O)cc1 | 11.7 µM (active) | –
3 | CC(C)N(Cc1nnc(-c2ccccc2Br)o1)C(=O)c1cc(Cl)nc2ccccc12 | 14.7 µM (active) | –
4 | COc1ccc(OCc2cccc(C(=O)N3CCCC3)c2)cc1 | inactive | –
5 | Cc1ccc(S(=O)(=O)c2c[nH]c3ccc(Cl)cc3c2=O)cc1 | inactive | –
6 | O=[N+]([O-])c1ccc2nc(-c3ccccn3)[nH]c2c1 | inactive | –
7 | COc1cccc(N2CC(C(=O)NCc3n[nH]c(=O)c4ccccc34)CC2=O)c1 (stereo not given) | inactive | –
8 | COc1ccc(-c2cc(-c3ccc(N)cc3)nc(N)c2C#N)cc1OC | inactive | –
9 | COc1ccc(-n2nc(C(=O)NCC(=O)N3CCC(C(N)=O)CC3)c3ccccc3c2=O)cc1OC | inactive | –
10 | O=C(NCc1ccccc1Cl)C1CCN(c2ncnc3c2nc2n3CCCCC2)CC1 | inactive | –
11 | COc1cc(C(=O)OCC(=O)N(CC(C)C)C2CCS(=O)(=O)C2)ccc1OCC(C)C (stereo not given) | inactive | –
12 | COc1cc(C#Cc2ccc3cc(CCCO)oc(=O)c3c2)cc(OC)c1 | inactive | –
13 | COc1ccccc1C(=O)Nn1cnnc1 | inactive | –
14 | CCOC(=O)C1=C(c2ccc(OC)cc2)C(=O)c2ccccc2C1=O | inactive | –
15 | COC(=O)c1ccc(NC(=O)CSc2nc(N)c(NC(=O)c3ccc(Br)o3)c(=O)[nH]2)cc1 | inactive | –
16 | O=C(N/N=C/c1ccccc1O)C1CCCC1 | inactive | –
17 | Cc1ccc(-c2nnc(SCC(=O)N/N=C/c3cccs3)n2-c2ccc(C)cc2)cc1 | 13.1 µM (active) | –
18 | CC(=O)N1CCN(C(=O)C2(NC(=O)Nc3ccc(C)cc3)CCCCC2)CC1 | inactive | –
19 | OC(COc1ccc(F)cc1Cl)CN1CCc2ccccc2C1 (stereo not given) | inactive | –
20 | Cc1ccc(S(=O)(=O)NCCC(=O)NNC(=O)C2COc3ccccc3O2)cc1 (stereo not given) | inactive | –
21 | CCOc1ccc(CN2CCN(CCCc3ccccc3)C(CCO)C2)cc1 (stereo not given) | inactive | –
22 | O=C(NNC(=O)C1CCC1)c1ccccc1 | inactive | –

Row | SMILES | Potency | activity change, negative = inhibition
23 | COc1ccccc1CN1CCN(Cc2cc(OC)c(OC)cc2OC)CC1 | inactive | –
24 | CC(=O)Nc1ccc(Nc2cc(C)nc(Nc3ccc(NC(C)=O)cc3)n2)cc1 | 2.94 µM (active) | –
25 | O=C(NCc1ccco1)c1cccn2c(=O)c3c4c(sc3nc12)CCCC4 | inactive | –
26 | COc1cccc(NC(=O)c2ccc(S(=O)(=O)N(C)C)cc2)c1 | inactive | –
27 | COC(=O)c1ccc(S(=O)(=O)N(CCO)Cc2ccccc2)n1C | inactive | –
28 | CCCCc1ccc(NC(=O)CN2C(=O)NC(Cc3ccccc3)C2=O)cc1 (stereo not given) | inactive | –
29 | Cc1ccc(C2Nc3cccc4cccc(c34)N2)cc1 | inactive | –
30 | Cc1ccc(S(=O)(=O)N(CC(=O)Nc2cccc([N+](=O)[O-])c2)Cc2ccc(Cl)cc2)cc1 | inactive | –
31 | CC(C(=O)N1CCN(c2ccccc2F)CC1)c1ccc([N+](=O)[O-])cc1 (stereo not given) | 9.28 µM (active) | –
32 | COc1cccc(NC(=S)NCCCN2CCOCC2)c1 | inactive | –
33 | CCNc1nc(Oc2ccc(C(=O)OC)cc2)nc(N2CCOCC2)n1 | inactive | –
34 | COc1cccc(C2Nc3cccc4cccc(c34)N2)c1 | 7.38 µM (active) | –
35 | CN(C)c1ccc2c(=O)[nH][nH]c(=O)c2c1 | inactive | –
36 | Cc1ccc(-c2cc(C(=O)NCc3cn(C)nc3C)c3cc(Br)ccc3n2)cc1 | 13.1 µM (active) | –
37 | CCc1ccc(S(=O)(=O)Nc2ccc(C)c(NS(C)(=O)=O)c2)cc1 | inactive | –
38 | O=C(Nc1cccc2ncccc12)c1ccc(-c2ccc(Cl)cc2Cl)o1 | inactive | –
39 | O=C(COC(=O)c1ncc(Cl)c(Cl)c1Cl)NNC(=O)c1ccccc1 | inactive | –
40 | CN1CCC(=O)N([C@H](CO)Cc2ccccc2)CC1 | inactive | –
41 | O=C1CCNCCN1[C@H](CO)Cc1ccccc1 | inactive | –
42 | O=C(O)COCC(=O)NCc1csc2ccc(Cl)cc12 | inactive | –
43 | CCOc1c(Nc2cccc(Cl)c2)c(=O)c1=O | 11.7 µM (active) | –
44 | CCN(C(=O)COC(=O)CCOc1cccc(C)c1)c1c(N)n(Cc2ccccc2)c(=O)[nH]c1=O | inactive | –

Row | SMILES | Potency | activity change, negative = inhibition
45 | O=C(N/N=C/c1ccc([N+](=O)[O-])o1)c1cc([N+](=O)[O-])cc([N+](=O)[O-])c1O | inactive | –
46 | COc1cccc(C(=O)N/N=C(\C)c2cccc(NC(=O)c3ccc(F)cc3)c2)c1OC | inactive | –
47 | Cc1ccc(OCCCC(=O)Nc2ccc(S(=O)(=O)Nc3cc(C)nc(C)n3)cc2)cc1 | inactive | –
48 | Cc1onc(-c2ccccc2)c1C(=O)N=C(N)c1ccc(Cl)cc1 | inactive | –
49 | O=C(NCCCN1CCCCC1)C1CCCN(c2ncnc3c2nc2n3CCCCC2)C1 (stereo not given) | inactive | –
50 | CC(C)[C@H](NC(=O)N1CCn2c1nc1ccccc12)C(=O)NCc1ccc2c(c1)OCO2 | inactive | –
51 | Nc1c(C(=O)Nc2ccc3c(c2)OCCO3)nnn1Cc1ccccc1 | inactive | –
52 | CSc1ccc(Cl)c(C(=O)OCC(=O)N2CCNC2=O)c1 | inactive | –
53 | CCOc1ccccc1NC(=O)COc1ccc(S(=O)(=O)N2CCCC2)cc1 | 8.28 µM (active) | –
54 | CCn1cc(C(=O)NCCO)c(=O)c2cc(F)c(N3CCN(C)CC3)cc21 | inactive | –
55 | CCOC(=O)c1sc(N)c(C#N)c1COC(=O)C1=COCCO1 | inactive | –
56 | COc1ccc(NC(=O)COC(=O)c2n[nH]c3ccccc23)c(OC)c1 | inactive | –
57 | CCC(C)C(NC(=O)C1CCC(=O)N1C(=O)OCc1ccccc1)C(=O)NC(C(=O)N1CCCC1C(N)=O)C(C)CC (stereo not given) | inactive | –
58 | CN(C)N1C(N)=C(C#N)C(c2ccc(Br)cc2)C2=C1CCCC2=O (stereo not given) | 2.94 µM (active) | –
59 | O=C(/C=C/c1cccc(C(F)(F)F)c1)N1CCN(c2ccccn2)CC1 | inactive | –
60 | CN(C)S(=O)(=O)c1ccc(N/C=C(\[N+](=O)[O-])S(=O)(=O)c2ccccc2)cc1 | inactive | –
61 | C=C(C)Cn1c(N2CCCC2)nc2c1c(=O)[nH]c(=O)n2C | inactive | –
62 | Cc1cc2c(cc1C)N(C(=O)CN1C(=O)c3ccccc3C1=O)C(C)(C)c1ssc(=S)c1-2 | 8.28 µM (active) | –
63 | COc1ccc(NC(=O)CNC(=O)Cn2ccc3ccccc3c2=O)c(OC)c1 | inactive | –
64 | CC[C@]1(O)C[C@@H]2CN(CCc3c([nH]c4ccccc34)[C@@](C(=O)OC)(c3cc4c(cc3OC)N(C)[C@H]3[C@@](O)(C(=O)OC)[C@H](OC(C)=O)[C@]5(CC)C=CCN6CC[C@]43[C@@H]65)C2)C1 | 0.147 µM (active) | –
65 | O=C(Nc1ccc(OCC(=O)N2CCOCC2)cc1)c1cc(F)c(F)cc1Cl | inactive | –
